Laboratory results published in the supplement of paper PMC11732987, “Enantioselective OTUD7B fragment discovery through chemoproteomics screening and high-throughput optimisation” (Communications Chemistry, 2025).

Experiments:
Assay in all cases: log2 ratio of Biotin-Ahx-Ub-VS probe labelling (fragment/DMSO); higher = less target engagement (more negative = stronger competition), active = hit call of the paper (q ≤ 0.05, log2 ratio ≤ -1)
Conditions in all cases: compound concentration: 200 uM; treatment time: 3 h
OTUD6B = target: T1, OTUD6B (UniProt Q8N6M0)
T1 sequence (whole entry): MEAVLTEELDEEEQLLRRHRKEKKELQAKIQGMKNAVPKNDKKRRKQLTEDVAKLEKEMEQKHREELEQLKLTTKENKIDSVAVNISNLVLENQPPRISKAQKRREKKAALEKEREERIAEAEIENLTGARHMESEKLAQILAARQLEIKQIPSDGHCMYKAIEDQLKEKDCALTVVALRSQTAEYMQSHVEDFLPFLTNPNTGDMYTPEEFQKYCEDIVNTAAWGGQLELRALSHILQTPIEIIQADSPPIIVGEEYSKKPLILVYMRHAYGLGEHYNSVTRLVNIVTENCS
Summary of the method: (§1)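 HEK293T lysate (495 µg per sample, in Tris/CHAPS/IGEPAL buffer with protease inhibitors) was exposed in triplicate for 3 h to fragment at 200 µM or to vehicle, then to Biotin-Ahx-Ub-VS at 0.5 µM final for 1 h. Labelled DUBs were enriched on NeutrAvidin, digested with LysC and trypsin, and analysed by diaPASEF LC-MS/MS. Spectronaut label-free quantities were normalised to the global median, and values are average log2 ratios of fragment over vehicle from an unpaired t-test. Only proteins with ≥2 unique peptides were used.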

OTUD7B = target: T2, OTUD7B (UniProt Q6GQQ9)
T2 sequence (whole entry): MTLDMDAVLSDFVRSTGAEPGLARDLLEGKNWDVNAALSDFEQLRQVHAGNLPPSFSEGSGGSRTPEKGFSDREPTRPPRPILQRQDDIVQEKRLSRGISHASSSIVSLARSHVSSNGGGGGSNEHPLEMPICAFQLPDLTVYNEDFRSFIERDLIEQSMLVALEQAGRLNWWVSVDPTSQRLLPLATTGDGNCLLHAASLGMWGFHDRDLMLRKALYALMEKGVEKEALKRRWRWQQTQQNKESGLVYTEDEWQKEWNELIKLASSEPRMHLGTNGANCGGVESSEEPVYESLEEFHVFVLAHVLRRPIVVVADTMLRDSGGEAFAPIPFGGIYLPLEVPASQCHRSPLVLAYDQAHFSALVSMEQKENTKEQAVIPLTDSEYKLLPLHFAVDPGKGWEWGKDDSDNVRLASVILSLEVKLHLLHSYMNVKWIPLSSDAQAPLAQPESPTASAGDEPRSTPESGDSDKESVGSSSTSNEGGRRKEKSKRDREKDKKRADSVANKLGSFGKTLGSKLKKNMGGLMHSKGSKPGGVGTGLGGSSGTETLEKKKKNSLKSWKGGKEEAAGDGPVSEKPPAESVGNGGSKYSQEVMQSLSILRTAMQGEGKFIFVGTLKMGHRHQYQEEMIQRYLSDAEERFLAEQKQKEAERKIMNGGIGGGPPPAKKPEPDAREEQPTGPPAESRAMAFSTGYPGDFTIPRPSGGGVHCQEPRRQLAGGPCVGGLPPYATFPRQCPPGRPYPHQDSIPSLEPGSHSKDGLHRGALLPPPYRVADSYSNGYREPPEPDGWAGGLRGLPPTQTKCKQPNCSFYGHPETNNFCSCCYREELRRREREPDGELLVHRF
Summary of the method: as §1

PRPF8 = PRPF8 (UniProt Q6P2Q9)
Summary of the method: as §1

PSMD7 = target: T3, PSMD7 (UniProt P51665)
T3 sequence (whole entry): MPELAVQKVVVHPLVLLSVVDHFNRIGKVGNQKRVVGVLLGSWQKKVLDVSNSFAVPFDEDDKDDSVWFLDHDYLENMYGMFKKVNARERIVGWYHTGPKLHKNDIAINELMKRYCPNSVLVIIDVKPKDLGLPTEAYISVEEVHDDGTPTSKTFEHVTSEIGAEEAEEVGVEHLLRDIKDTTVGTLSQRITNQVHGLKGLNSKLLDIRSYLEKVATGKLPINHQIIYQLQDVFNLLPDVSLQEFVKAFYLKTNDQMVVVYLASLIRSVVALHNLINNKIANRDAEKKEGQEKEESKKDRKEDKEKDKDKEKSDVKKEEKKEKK
Summary of the method: as §1

UCHL1 = UCHL1 (UniProt P09936)
Summary of the method: as §1

UCHL3 = target: T4, UCHL3 (UniProt P15374)
T4 sequence (whole entry): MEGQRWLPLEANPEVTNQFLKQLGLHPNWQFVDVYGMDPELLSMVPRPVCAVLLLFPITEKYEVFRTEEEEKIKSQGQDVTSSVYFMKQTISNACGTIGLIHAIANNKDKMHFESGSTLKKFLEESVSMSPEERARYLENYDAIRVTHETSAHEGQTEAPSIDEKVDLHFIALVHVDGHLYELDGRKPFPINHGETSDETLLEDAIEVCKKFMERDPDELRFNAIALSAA
Summary of the method: as §1

UCHL5 = target: T5, UCHL5 (UniProt Q9Y5K5)
T5 sequence (whole entry): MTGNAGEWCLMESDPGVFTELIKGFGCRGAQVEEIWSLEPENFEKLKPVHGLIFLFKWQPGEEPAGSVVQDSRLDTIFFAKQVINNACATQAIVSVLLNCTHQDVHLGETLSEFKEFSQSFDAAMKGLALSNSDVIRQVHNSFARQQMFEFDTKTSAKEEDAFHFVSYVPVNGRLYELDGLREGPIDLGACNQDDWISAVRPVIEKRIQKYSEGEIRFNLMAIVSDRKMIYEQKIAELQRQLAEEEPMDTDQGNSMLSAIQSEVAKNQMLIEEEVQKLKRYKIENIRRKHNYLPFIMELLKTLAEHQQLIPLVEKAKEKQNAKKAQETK
Summary of the method: as §1

USP10 = USP10 (UniProt Q14694)
Summary of the method: as §1

USP15 = target: T6, USP15 (UniProt Q9Y4E8)
T6 sequence (whole entry): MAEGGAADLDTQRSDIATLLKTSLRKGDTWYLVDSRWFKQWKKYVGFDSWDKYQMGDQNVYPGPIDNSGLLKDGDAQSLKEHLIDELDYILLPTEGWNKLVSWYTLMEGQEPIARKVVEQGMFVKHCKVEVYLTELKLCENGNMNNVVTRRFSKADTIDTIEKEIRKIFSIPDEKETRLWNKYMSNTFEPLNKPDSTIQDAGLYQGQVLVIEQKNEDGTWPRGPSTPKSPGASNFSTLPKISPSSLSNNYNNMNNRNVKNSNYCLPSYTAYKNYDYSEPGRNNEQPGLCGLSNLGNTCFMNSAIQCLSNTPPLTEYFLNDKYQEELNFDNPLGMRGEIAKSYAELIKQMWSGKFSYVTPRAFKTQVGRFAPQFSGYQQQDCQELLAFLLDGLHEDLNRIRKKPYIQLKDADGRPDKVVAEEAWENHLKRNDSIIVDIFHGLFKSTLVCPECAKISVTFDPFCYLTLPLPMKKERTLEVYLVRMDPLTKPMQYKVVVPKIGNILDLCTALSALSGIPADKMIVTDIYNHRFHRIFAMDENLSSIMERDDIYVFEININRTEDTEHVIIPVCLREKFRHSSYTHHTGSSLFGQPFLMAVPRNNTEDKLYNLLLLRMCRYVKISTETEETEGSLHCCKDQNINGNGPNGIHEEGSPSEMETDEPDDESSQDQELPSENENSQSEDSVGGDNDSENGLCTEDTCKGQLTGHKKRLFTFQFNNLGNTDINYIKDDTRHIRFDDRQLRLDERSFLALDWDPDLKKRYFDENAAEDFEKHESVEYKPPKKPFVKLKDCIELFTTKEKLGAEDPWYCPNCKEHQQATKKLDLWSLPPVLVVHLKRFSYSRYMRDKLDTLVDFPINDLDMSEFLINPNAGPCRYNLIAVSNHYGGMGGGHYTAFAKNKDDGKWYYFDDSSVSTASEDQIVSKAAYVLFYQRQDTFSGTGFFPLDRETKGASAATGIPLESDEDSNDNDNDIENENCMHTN
Summary of the method: as §1

USP16 = USP16 (UniProt Q9Y5T5)
Summary of the method: as §1

Measured: log2 ratio of Biotin-Ahx-Ub-VS probe labelling

Sequence of USP10 (Q14694 whole entry): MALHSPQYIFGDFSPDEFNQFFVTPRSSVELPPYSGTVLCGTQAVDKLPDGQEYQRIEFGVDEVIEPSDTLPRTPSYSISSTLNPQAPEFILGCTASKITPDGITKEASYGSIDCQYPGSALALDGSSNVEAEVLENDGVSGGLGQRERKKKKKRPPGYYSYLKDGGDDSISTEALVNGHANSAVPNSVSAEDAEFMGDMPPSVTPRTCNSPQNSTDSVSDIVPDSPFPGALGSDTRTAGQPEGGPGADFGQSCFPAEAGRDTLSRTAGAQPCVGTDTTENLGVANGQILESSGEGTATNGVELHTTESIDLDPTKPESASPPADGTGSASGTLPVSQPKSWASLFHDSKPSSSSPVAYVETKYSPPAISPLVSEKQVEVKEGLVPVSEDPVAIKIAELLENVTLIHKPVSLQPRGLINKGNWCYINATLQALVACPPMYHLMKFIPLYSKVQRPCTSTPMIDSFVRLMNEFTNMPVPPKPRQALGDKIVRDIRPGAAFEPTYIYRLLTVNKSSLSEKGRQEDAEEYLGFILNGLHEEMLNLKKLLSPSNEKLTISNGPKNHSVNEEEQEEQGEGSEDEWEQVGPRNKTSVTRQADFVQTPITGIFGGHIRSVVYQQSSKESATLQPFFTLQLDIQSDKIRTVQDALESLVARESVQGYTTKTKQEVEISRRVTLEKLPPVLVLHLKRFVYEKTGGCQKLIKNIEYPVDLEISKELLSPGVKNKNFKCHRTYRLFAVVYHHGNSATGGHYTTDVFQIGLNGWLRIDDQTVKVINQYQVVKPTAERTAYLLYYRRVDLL
Sequence of USP16 (Q9Y5T5 whole entry, looked up): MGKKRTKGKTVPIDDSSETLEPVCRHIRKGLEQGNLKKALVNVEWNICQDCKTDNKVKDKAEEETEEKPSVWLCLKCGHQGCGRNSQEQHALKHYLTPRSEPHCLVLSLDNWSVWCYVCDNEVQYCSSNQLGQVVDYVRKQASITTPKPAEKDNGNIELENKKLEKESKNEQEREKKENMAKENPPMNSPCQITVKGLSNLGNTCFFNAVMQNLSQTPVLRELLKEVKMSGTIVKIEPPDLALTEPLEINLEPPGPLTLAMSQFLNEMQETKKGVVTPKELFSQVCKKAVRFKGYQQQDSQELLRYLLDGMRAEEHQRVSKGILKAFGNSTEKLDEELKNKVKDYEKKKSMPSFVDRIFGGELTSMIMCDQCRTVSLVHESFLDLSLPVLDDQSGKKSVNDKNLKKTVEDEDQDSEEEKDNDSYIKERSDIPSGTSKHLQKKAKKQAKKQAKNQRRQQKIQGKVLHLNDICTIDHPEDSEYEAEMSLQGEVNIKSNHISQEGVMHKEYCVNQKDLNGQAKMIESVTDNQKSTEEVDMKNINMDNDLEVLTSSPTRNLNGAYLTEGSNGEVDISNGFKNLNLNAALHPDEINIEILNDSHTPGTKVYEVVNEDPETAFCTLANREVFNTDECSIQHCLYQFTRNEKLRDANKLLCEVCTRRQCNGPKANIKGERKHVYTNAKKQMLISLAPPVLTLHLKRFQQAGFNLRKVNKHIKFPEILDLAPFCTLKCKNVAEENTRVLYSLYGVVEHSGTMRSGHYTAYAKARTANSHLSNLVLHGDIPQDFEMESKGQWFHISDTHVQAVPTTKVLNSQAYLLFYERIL
Sequence of UCHL1 (P09936 whole entry, looked up): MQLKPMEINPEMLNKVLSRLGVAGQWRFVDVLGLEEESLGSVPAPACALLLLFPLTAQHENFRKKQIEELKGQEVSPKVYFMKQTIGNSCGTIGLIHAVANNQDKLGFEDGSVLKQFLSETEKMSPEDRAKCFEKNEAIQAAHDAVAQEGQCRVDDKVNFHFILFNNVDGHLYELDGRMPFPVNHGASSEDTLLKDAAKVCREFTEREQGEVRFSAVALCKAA

O=C(CCl)N1CCN(c2nc3ccccc3o2)CC1
active: UCHL1 -1.49
inactive: OTUD6B -0.147 | OTUD7B -0.25 | PRPF8 0.299 | PSMD7 -0.247 | UCHL3 -0.125 | UCHL5 -0.319 | USP10 -0.131 | USP15 -0.407 | USP16 -0.379
